Compound activity (PubChem BioAssay)
Shiga toxin inh: blocks Shiga toxin action in Vero cells. 290,000 tested, 9.2% active. Vero cells, Shiga toxin protein synthesis inhibition reporter. inhibition, % at 38.7 µM; in the data active means inhibition mostly above about 28%, no sharp cut-off; inactive means mostly below about 43%; further: 0% is about no effect
Pf growth 96h: P. falciparum growth inhibition at 96 hour, primary screen for plastid delayed-death inhibitors; 320,000 tested, 6.9% active; P. falciparum luciferase reporter growth, 96 h; Potency, µM (titrated, usually from 28.7 µM), for inactives: at the highest dose activity change, negative = inhibition, usual class: inhibitors; further: potency means the concentration at half of the fitted maximal effect; on the % scale 0 is the no-effect control and ±100 the full control effect
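Compounds incubated with erythrocytes infected by luciferase-expressing P. falciparum (2% hematocrit, 0.05% parasitemia final) for 96 hours, 37 C in 5% CO2. Growth inhibition scored as decreased luciferase luminescence.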
Pf growth 48h: inhibits P. falciparum growth in the first generation, 48 h. P. falciparum luciferase growth in erythrocytes, 48 h. Potency, µM (doses to about 28.7 µM), for the others: top-dose activity change, negative = inhibition, most hits filed as inhibitors. 310,000 tested, 5.9% active. AID 504832; further: potency means the concentration at half of the fitted maximal effect; on the % scale 0 is the no-effect control and ±100 the full control effect
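In quantitative HTS format, infected erythrocytes bearing luciferase-reporter parasites were treated for a single generation at 37 C. Luminescence after adding detection reagent served as the growth measure.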
CHX counter: counter-screen for Shiga toxin inhibitors: cycloheximide protein synthesis inhibition. cell reporter, cycloheximide protein synthesis inhibition counterscreen. max response, %. 300,000 tested, 12% active. AID 2314; in the data active means max response mostly above about 13%, no sharp cut-off; inactive means mostly below about 14%; further: read at 38.3 µM for the half of the compounds with a filed dose; 0% is about no effect
HCMV antiviral: blocks human cytomegalovirus replication; HFF cells, HCMV-luciferase reporter, 72 h; active compounds read low; AID 1259415; 410,000 tested, 4.5% active; activity change, negative = inhibition, % at 57.5 µM; in the data active means activity change below about -60%; inconclusive means no clear call, values can overlap the other calls; inactive means above about -39%; further: on the % scale 0 is the no-effect control and ±100 the full control effect
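Compounds were evaluated in HFFs infected with an HCMV luciferase reporter virus (MOI 1 PFU/cell). Luciferase in lysates collected 72 h post infection served as the replication measure.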
* marks the source's active call; other numbers are inactive results; i = inactive; ? = inconclusive; . = no result given. Only some compounds are listed: those with a hit (about 20% of all), similar ones and a draw of the others. Unless noted, the call rests on the fitted dose curve; in most records, active means well fitted inhibition curve with a large enough effect; inconclusive means small, poorly fitted or top-dose-only effect, or another doubt; inactive means no such curve, though single readings can be large or run the other way.

SMILES	Shiga toxin inh	Pf growth 96h	Pf growth 48h	CHX counter	HCMV antiviral
COc1cc(CNc2nc3ccccc3[nH]2)cc(OC)c1OC	13	-16%	9%	-2	48
COc1ccc(CC2(CO)CCN(S(=O)(=O)c3sccc3C)CC2)cc1	-5	12µM*	?	8	4
CCCC(=O)OCC(=O)Nc1ccc(N=Nc2ccccc2)cc1	84*	415%	246%	62*	113
Cc1ccc(-c2cc(N)n(Cc3ccc(Cl)cc3)n2)cc1	33	?	53%	22	-22
CC(=O)Nc1ccc(NC(=O)c2ccc(CSc3ccccc3)o2)cc1	13	32%	?	4	-14
CCOC(=O)c1ccc(NC(=O)N2CCN(C3CCCCC3)CC2)cc1	-4	.	?	-2	13
COc1ccc(CNC(=O)c2ccc(NC(=O)N3CCCCc4ccccc43)cc2)cc1	.	.	.	.	32
N#Cc1c(NC(=O)c2cc(C3CC3)on2)sc2c1CCC2	-3	-19%	.	1	-9
Cc1cc(Br)ccc1NC(=O)CCSc1ccccc1	48*	34%	8%	16*	-22
CC(C)c1nc2ccc(C(=O)NC(C)c3ccccc3)cc2o1 (configuration not stated)	.	.	.	.	0
Cc1ccc(O)c(CNc2cccc3cccnc23)c1	32	?	?	5	-40
CC1(C)CC(=O)C=C(NCCc2c[nH]c3ccccc23)C1	0	1%	-3%	9	57
Clc1ccc(-c2nc3ccncc3[nH]2)cc1	59*	21%	?	82*	21
CC(C)(C)c1ccc(NC(=O)c2ccccc2)c([N+](=O)[O-])c1	122*	?	30%	35*	24
CCc1nc2ccccc2n1Cc1cc(=O)n2cc(C)ccc2n1	16	1.7µM*	-17%	-1	16
O=C(CN1C(=O)c2ccccc2C1=O)N1CCN=C1c1ccccc1	8	10%	-1%	-1	-4
O=C(CNC(=O)c1ccccc1Br)N/N=C/c1cc(Br)ccc1O	29	1%	?	-3	33
CCOCCCNC(=O)CCCOc1ccccc1	-3	4.7µM*	28%	-1	25
CCc1c(C)nc2[nH]nc(-c3ccccc3C)n2c1=O	17	.	24%	10	63
CCN(CC)CCNc1nc(-c2ccccc2)c2c(c1C#N)CC(C)(C)OC2	-11	8.3µM*	.	-2	-16
Cc1ccccc1C(=O)O/N=C(\N)Cc1cccs1	95*	?	?	88*	-62*
CC(=O)Nc1ccc2c(c1)nc1n2CCSC1	-42	24%	.	1	23
O=C(CSc1nnc2ccccn12)N1CCc2ccccc2C1	136*	56%	88%	29*	8
Cc1nonc1C(=O)N/N=C/c1ccc([N+](=O)[O-])o1	88*	?	?	46*	?
COc1ccc(NC(=O)c2ccc(Cl)c(S(=O)(=O)NCC3CCCO3)c2)c(OC)c1 (configuration not stated)	2	12µM*	?	-1	.
SMILES	Shiga toxin inh	Pf growth 96h	Pf growth 48h	CHX counter	HCMV antiviral
COc1ccc(-c2csc(C3=C(O)CN(C(C)C)C3=N)n2)cc1OC	39	?	10µM*	15	64
CC1=C(C(=O)Nc2cccnc2)C(c2cccc(Br)c2)n2nc(SCc3ccccc3)nc2N1 (configuration not stated)	.	.	.	.	-1
COc1ccc(C2=Nc3ccccc3OC2)cc1	99*	55%	.	46*	8
CC(NNC(=S)N1CCN(c2ccccn2)CC1)c1nccc2ccccc12 (configuration not stated)	.	.	.	.	-98*
COc1cc(NC(=O)CN2C(=O)C(c3ccc(C)cc3)=NC23CCCCC3)cc(OC)c1	.	.	.	.	-4
O=C(OCc1cc2ccccc2[nH]c1=O)c1cccc([N+](=O)[O-])c1	3	15%	24%	1	-13
Cc1nnc(SCc2ccc(F)cc2Cl)s1	69*	152%	95%	41*	22
c1ccc(Sc2cnc3ccccc3n2)cc1	108*	42%	117%	64*	-5
CCCCC(NC(=O)c1ccc(C#N)cc1)C(=O)NCCC (configuration not stated)	.	38%	21%	.	-19
CC(=O)Nc1ccc(N=Cc2ccc[nH]2)cc1	41	?	29%	15	22
COc1ccccc1N1CCN(C(=O)c2cnn(-c3cccc(Cl)c3)c2C2CCN(C(=O)OC(C)(C)C)CC2)CC1	.	.	.	.	-17
Clc1ccccc1Sc1cnc2ccccc2n1	23	?	.	22*	3
CC(C)C[C@H]1CN([C@@H](CC(C)C)CN2CCCC2CN2C(=S)NC[C@@H]2Cc2ccc(O)cc2)C(=S)N1CCc1ccccc1 (some centres not stated)	.	.	.	.	-80*
Cc1ccc(-c2csc3ncnc(Nc4ccc(N5CCOCC5)cc4)c23)cc1	-4	?	?	-3	-90*
Cc1nnc(NC(=O)c2ccccc2F)s1	36*	-10%	59%	17*	35
C=CCN1C(c2ccc(OCC)cc2)=CS/C1=C(\C#N)c1nnc2n1CCCCC2	-1	.	?	-3	-60*
Cc1ccc[n+](CC(=O)Nc2cc(C(F)(F)F)ccc2Cl)c1	3	?	?	-5	-22
Cc1nn(-c2cccc(Cl)c2)c(Cl)c1/C=N/NC(=O)c1cccs1	58*	?	10µM*	29*	?
CCc1nc(N)nc(N)c1-c1ccc(Cl)c(N=[N+]=[N-])c1	.	.	.	.	-79*
O=C(C1CCCCC1)N1CCc2ccccc21	43	-36%	1%	6	-6
CCS(=O)CCSc1nc2ccccc2s1 (configuration not stated)	121*	-7%	127%	32*	7
C=CCC(C(=O)NC(C)c1ccccc1)C(=O)NC(C)c1ccccc1 (configuration not stated)	20	-10%	18%	-4	-3
CN(C)S(=O)(=O)c1ccc(C(=O)Oc2cc(=O)[nH]c3ccccc23)cc1	-4	8.3µM*	12%	-4	34
CCOc1ccc(CN(C)c2nc(-c3cccnc3)nc3ccccc23)cc1OC	-6	?	12µM*	0	-18
Cc1occc1-c1nnc(SCC(=O)NC2CC2)n1C	13	?	35%	-6	32
Cc1ccc(C(=O)Nc2nc3c(s2)CCCC3)o1	85	13µM*	126%	22	69
COc1ccc(-c2[nH]nc3nc(N4CCN(C(=O)c5ccoc5)CC4)cc(C(F)(F)F)c23)cc1	.	.	.	.	-77*
O=c1[nH]c2ccccc2n1C1CCN(C(CCc2ccccc2)c2nnnn2C2CCCC2)CC1 (configuration not stated)	.	.	.	.	-102*
O=C1NC2(CCC3(CC2)OCCO3)NN1c1ccc(Cl)cc1	45	14%	-12%	13	-35
